Several values for one entry are separate records, joined by “and”; a condition that tells them apart may be missing. Equal entries are not always repeated. Inconclusive results are not listed. Where a call stands in place of a potency, no number is given. More than one record can exist for a structure, and the calls need not agree. Activity calls are given as the source filed them. Calls come from the whole dose curve; as a rule, active = well fitted cell-killing curve with a large enough effect in the repeat runs; inconclusive = weak or mixed curves, or effect the other way; inactive = no such curve, though single readings can be large or run the other way.
Potency is the fitted concentration of half-maximal effect.

A short description of this experiment: Caspase-3/7 induction in CHO-K1 cells by small molecules, qHTS cell viability counter screen (AID 1346979). Note: nearly all actives have a fitted effect of over 35% in size. The note with it: CellTiter-Fluor fluorescence, 17 h; series mostly up to 92.4 µM. The source says:
National Center for Advancing Translational Sciences [NCATS]
NIH Chemical Genomics Center [NCGC]
U.S. Environmental Protection Agency [EPA]
National Institutes of Environmental Health Sciences [NIEHS]
National Toxicology Program [NTP]
U.S. Food and Drug Administration [FDA]
Apoptosis is a process of programmed cell death and plays a central role in the development of multicellular organisms. It is a highly regulated process and induces cell death by activating caspases, which are the members of cysteine aspartic acid-specific protease (caspase) family. Caspases involved in apoptosis are classified by their mechanism of action as initiator caspases (caspase-2, -8, -9 and -10) and executioner caspases (caspase-3, -6, and -7). Inhibition of apoptosis results in number of cancers, autoimmune diseases, inflammatory diseases and viral infection. To identify small molecule compounds that induce apoptosis, a homogeneous, luminescent Caspase-Glo 3/7 assay was used. Wild type CHO-K1 cells were used to screen Tox21 libraries for identifying caspase-3/7 activity inducers. Also cytotoxicity of the compounds was tested in parallel by measuring the cell viability using CellTiter-Fluor assay system in the same wells.
Tox21 Assay Protocol Summary:
CHO-K1 cells were dispensed at 1,500 per well in 5uL of culture medium into white solid bottom 1536-well plates (Corning Life Sciences, Corning, NY) using a Multidrop Combi (Thermo Scientific, Waltham, MA) dispenser. The assay plates were incubated at 37 C and 5% CO2 for 5hr, and then 23nL of compounds dissolved in DMSO and positive control were transferred using a Pintool station (Wako, San Diego, CA). The assay plates were incubated at 37C and 5% CO2 for 17hr. For cytotoxicity read, after 16hr incubation at 37C, 1uL CellTiter-Fluor reagent (Promega Corporation, Madison, WI) was added to each well of the assay plates using Flying Reagent Dispenser (FRD, Aurora Discovery, San Diego, CA). After 1hr incubation at 37C and 5% CO2, the fluorescence signal was quantified using a ViewLux plate reader (PerkinElmer, Shelton, CT).
For orientation: Quantitative high-throughput screening tests each substance at several concentrations.
With `Cc1noc(NS(=O)(=O)c2ccc(N)cc2)c1C`, the Potency entry was “inactive”. In the case of `Cn1c(=O)c2[nH]cnc2n(C)c1=O` it was “inactive”; in that of `Cc1ccc(O)cc1`, “inactive”; in that of `NC(=O)c1cnccn1`, “inactive”.

As to `CCCCC1C(=O)N(c2ccccc2)N(c2ccccc2)C1=O`, the Potency entry is “inactive”. In the case of `OCCc1ccccc1` it was “inactive”. The same measure for `O=c1ccc2ccccc2o1`: “inactive”. The same measure for `Nc1ccc(S(=O)(=O)Nc2nccs2)cc1`: “inactive”; for `Nc1ccc(S(=O)(=O)c2ccc(N)cc2)cc1`: “inactive”. In the case of `O=C(O)CCCCCCCC(=O)O`, the Potency result was “inactive”. In the case of `CC(O)CO` (stereo not given) it was “inactive”; in that of `Cc1ccc(S(=O)(=O)NC(=O)NN2CCCCCC2)cc1`, “inactive”. In the case of `CC(O)C(=O)O` (stereo not given) it was “inactive”; in that of `CCOc1ccc(NC(=O)CC(C)O)cc1` (stereo not given), “inactive”; in that of `CC(C)(Oc1ccc(C2CC2(Cl)Cl)cc1)C(=O)O` (stereo not given), “inactive”.

On to `Oc1ccc(/C=C/c2cc(O)cc(O)c2)cc1`, for which the Potency is 69.2 µM (active) and 61.1 µM (active).

For the compound `O=C(O)c1cc(N=Nc2ccc(S(=O)(=O)Nc3ccccn3)cc2)ccc1O`, the Potency was 34.5 µM (active) and 54.5 µM (active) and 26.6 µM (active). The same measure for `Cc1cc(=O)[nH]c(=S)[nH]1`: “inactive”; for `NC(N)=NC(=O)c1nc(Cl)c(N)nc1N`: “inactive”. As to `O=C(O)CCC(=O)O`, the Potency result is “inactive”.

Regarding `CC1(C)[C@@H]2CC[C@@]1(C)C(=O)C2`, the Potency entry is “inactive”. As to `Cc1ccc(C)c(OCCCC(C)(C)C(=O)O)c1`, the Potency entry was “inactive”. `O=c1cc[nH]c(=S)[nH]1`: the Potency result is “inactive”. Turning to `CC(=O)Nc1nnc(S(N)(=O)=O)s1`, the Potency result is “inactive”.

For the compound `Cc1ccccc1C(OCCN(C)C)c1ccccc1` (stereo not given), the Potency result was “inactive”. The same measure for `NS(=O)(=O)c1cc(C(=O)O)c(NCc2ccco2)cc1Cl`: “inactive”; for `CCCCC(CC)COC(=O)/C=C/c1ccc(OC)cc1` (stereo not given): “inactive”. As for `O=S(=O)(O)NC1CCCCC1`, the Potency result is “inactive”. The same measure for `CCCC(CCC)C(=O)O`: “inactive”; for `CCCC(O)C(CC)CO` (stereo not given): “inactive”; for `CC(C)[C@@H]1CC[C@@H](C)C[C@H]1O`: “inactive”. In the case of `CC(=O)OCC(COC(C)=O)OC(C)=O`, the Potency entry was “inactive”. With `O=C(O)c1cccc([N+](=O)[O-])c1`, the Potency result is “inactive”. In the case of `Cc1cc(=O)n(-c2ccccc2)n1C`, the Potency entry is “inactive”. The same measure for `NC(N)=O`: 5.15 µM (active) and inactive. The same measure for `Nc1ccn([C@H]2CC[C@@H](CO)O2)c(=O)n1`: “inactive”; for `O=C(O)/C=C\C(=O)O`: “inactive”; for `Nc1ccc(C(=O)O)cc1`: “inactive”. As for `Cn1cc[nH]c1=S`, the Potency entry was “inactive”. The same measure for `NC(=O)c1ccccc1O`: “inactive”.

These data come from PubChem BioAssay (Tox21).
